# AMA1-RON2 inh: inhibitors of Plasmodium falciparum AMA1-RON2 interaction; Potency, µM (titrated, usually from 58.2 µM), for inactives: at the highest dose activity change, negative = inhibition, hits mostly inhibitors; 360,000 compounds, 0.2% hits; AlphaScreen AMA1-biotinylated RON2 peptide binding;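 note: potency is the fitted concentration of half-maximal effect; 0% = vehicle wells and -100% = peptide control; nearly all actives have a fitted effect of over 45% in size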
#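 AMA1 (3D7) with his tag at 25 nM final met compounds first, then biotinylated RON2 peptide at 25 nM; detection used donor plus acceptor beads, 10 µg/mL apiece, read by AlphaScreen after 30 min at room temperature.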
# Shiga toxin inh: inhibitors of Shiga toxin in Vero cells; inhibition, % at 38.7 µM; AID 2315; 290,000 compounds, 9.2% hits; Vero cells, Shiga toxin protein synthesis inhibition reporter; in the data active = inhibition mostly above about 28%, no sharp cut-off; inactive = mostly below about 43%; note: 0% is about no effect
# CHX counter: counter-screen hit for Shiga toxin inhibitors, cycloheximide; cell reporter, cycloheximide protein synthesis inhibition counterscreen; max response, %; 300,000 compounds, 12% hits; AID 2314; in the data active = max response mostly above about 13%, no sharp cut-off; inactive = mostly below about 14%; note: read at 38.3 µM for the half of the compounds with a filed dose; 0% is about no effect
# Pf growth 48h: inhibits P. falciparum growth in the first generation, 48 h. Potency, µM (highest dose often 28.7 µM), without a hit: at the top dose activity change, negative = inhibition, actives largely listed as inhibitors. P. falciparum luciferase growth in erythrocytes, 48 h. 310,000 compounds, 5.9% hits; note: potency is the fitted concentration of half-maximal effect; % is set by controls: 0 for no effect and ±100 for the full control effect
#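 Luciferase-expressing parasites in RBCs, 2% Hct / 0.1% parasitemia final; RPMI 1640 + 0.5% Albumax; 37 C, 5% CO2, one generation; luminescence read-out, lower signal = inhibition.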
# Pf growth 96h: inhibits malaria parasite growth, 96 h; P. falciparum luciferase reporter growth, 96 h; Potency, µM (top dose mostly 28.7 µM), for the others: top-dose activity change, negative = inhibition, actives largely listed as inhibitors; 320,000 compounds, 6.9% hits; AID 504834; note: potency is the fitted concentration of half-maximal effect; % is set by controls: 0 for no effect and ±100 for the full control effect
#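 Plates of compound plus infected erythrocytes (2% hematocrit, 0.05% parasitemia final) incubate 96 hours, 37 C, 5% CO2. Detection reagent added; reduced luminescence from the parasites' luciferase reporter flags inhibition.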
# HCV inhibitor: HCV inhibition; Huh7.5.1 HCVcc-Cre infection, luciferase reporter, 44 h; Potency, µM (doses to about 41.8 µM), for inactives: at the top dose activity change, negative = inhibition, actives largely listed as inhibitors; 340,000 compounds, 3.4% hits; AID 651820; note: potency is the fitted concentration of half-maximal effect; % is set by controls: 0 for no effect and ±100 for the full control effect
#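 Cells (1,000/well) were plated 4 h before compound, then infected with HCVcc-Cre virus (~0.5 moi). After 44 h further culture, infection was read as luciferase luminescence following a 15 min substrate incubation at room temperature.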
# Starred values were filed as active, the others as inactive; i = inactive; ? = inconclusive; . = no result given; [ ] = dose if it differs, or a comment. In the library only some 21% were active in any assay of this set; here they are far more common. Unless noted, calls come from the whole dose curve; as a rule, active = well fitted curve in the direction sought with a large enough effect; inconclusive = small, poorly fitted or top-dose-only effect, or another doubt; inactive = no such curve, though single readings can be large; an effect the other way counts as inactive or inconclusive.
SMILES,AMA1-RON2 inh,Shiga toxin inh,CHX counter,Pf growth 48h,Pf growth 96h,HCV inhibitor
CCCOc1ccccc1NC(=O)CC1Nc2ccccc2NC1=O (stereo not drawn),25%,9,-3,9.3µM*,27%,-28%
CCN1C(=O)[C@@H]2[C@@H](c3ccc(-c4ccc(F)cc4)cc3)N3CCC[C@@]3(C(=O)OC)[C@@H]2C1=O,-22%,.,.,?,?,-9%
CCN1CCN(Cc2ccc(NC(=O)Nc3ccc(OC)cc3)cc2)CC1,-5%,42*,21*,?,-10%,-3%
COc1cccc(NC(=O)c2ccccc2-c2nc(-c3ccc(Cl)cc3)no2)c1,3%,62*,59*,?,?,?
O=C(C1CC1)N1CCc2cc(Br)cc(S(=O)(=O)NCc3ccco3)c21,4%,53*,28*,-22%,40%,-7%
Cc1nc2c(-c3ccc(Cl)cc3)cnn2c(N)c1-c1ccc(F)cc1,29%,138*,64*,6%,232%,-3%
O=C(CCc1ccc(S(=O)(=O)NC2CCCCC2)cc1)NCc1cccnc1,3%,31,15*,-11%,8%,0%
O=[N+]([O-])c1cccc(/C=C/c2nc[nH]c2[N+](=O)[O-])c1,8%,-1,-3,?,1.5µM*,4%
COc1cccc(CN2CC(C(=O)NCCc3ccc(C)s3)CCC2=O)c1 (stereo not drawn),4%,-27,-2,6%,-17%,0%
O=C1CSC(=Nc2cccc(Cl)c2Cl)N1,7%,-9,-1,14%,?,31%
CC1CN(C(=O)CNC(=O)COc2ccccc2)CC(C)O1 (stereo not drawn),3%,.,.,.,.,17%
COC(=O)[C@H](Cc1ccccc1)NC(=O)c1cc(COc2c(F)cccc2F)on1,0%,67*,52*,41%,12µM*,10%
Cc1ccccc1NC(=O)C[n+]1cc(-c2ccccc2)n2c1CCC2,-15%,14,-2,?,5.9µM*,14%
O=C(C[n+]1cc(-c2ccc(F)cc2)n2c1CCC2)Nc1nc(-c2ccccc2)cs1,13%[2.32 µM],7,6,?,?,?
C=CCNC(=O)c1ccc(-c2nc(-c3ccccc3)cs2)cc1,-9%,51*,33*,-91%,?,?
CCC(=O)N(C)CCc1cc2c(c(OC)c1/C=N/NC(=O)c1ccccc1O)OCO2,24%[11.6 µM],35,-2,27%,23%,9%
Cc1cc(OC(=O)c2cccs2)c2c3c(c(=O)oc2c1)CCCC3,-7%,-14,-3,5.9µM*,54%,?
Cc1nnc(SCC(=O)N/N=C/c2cn(-c3ccccc3)nc2-c2ccccc2)n1-c1ccccc1,20%,66,9,42%,-7%,?
CC(C)NC(=O)/C(C#N)=C/c1ccc2c(c1)OCCO2,-32%,85*,22*,-4%,13%,26%
COc1ccc(Nc2nccc(-c3cccc(N)c3)n2)cc1,-5%,71*,68*,103%,27%,?
NC(N)=N/N=C/c1ccccc1Cl,-6%,-7,2,12µM*,10µM*,-11%
COC(=O)c1sc(N)c(C(=O)OC)c1CSc1nc2sc3c(c2c(=O)n1C)CCC3,-18%,16,2,?,1.7µM*,-22%
COc1cccc(-n2sc3c(c2=S)-c2cc(OC)ccc2NC3(C)C)c1,22µM*,-21,-2,?,?,10µM*
O=C1OC2(CCCCC2)CC2=C1C1O[C@](c3ccsc3)(Cc3c1ccc1ccccc31)O2,.,i,12,31%[5.75 µM],?,.
Cc1cc(OCCN2CCOCC2)ccc1C(C)C,-6%,60*,48*,31%,-8%,5%
SMILES,AMA1-RON2 inh,Shiga toxin inh,CHX counter,Pf growth 48h,Pf growth 96h,HCV inhibitor
COc1ccc(NC(=O)CCN2C(=O)C3C4C=CC(C4)C3C2=O)cc1 (stereo not drawn),-11%,5,3,2%,45%,0%
CC(C)C[C@H]1CNC(=S)N1CC1CCCN1C[C@H](CC(C)C)N1C[C@H](CC(C)C)N(CCc2ccccc2)C1=S (stereo partly drawn),10%,.,.,.,.,3%
COc1cccc(/C=N/Nc2nc3ccccc3[nH]2)c1O,0%,94*,52*,?,2.3µM*,?
CC(C)(C)c1ccc(C(=O)NC(=O)COC(=O)c2ccc(Br)o2)cc1,2%,.,.,.,.,31%
CC(Cc1ccccc1Sc1ccc(O)cc1)N(C)C (stereo not drawn),-8%,-11,-1,13µM*,.,?
CCN1C(=O)[C@@H]2[C@@H](c3ccc(-c4ccc(Cl)c(Cl)c4)cc3)N3CCC[C@@]3(C(=O)OC)[C@@H]2C1=O,-1%,.,.,.,.,0%
Cc1nn2c(N)c(C#N)cnc2c1-c1ccccc1,4%,24,16,46%,.,-20%
O=C1c2ccccc2C(=O)N1CCC(=O)N1CCCc2ccccc21,-1%,65,34*,3%,23%,22%
O=Cc1[nH]c2ccccc2c1N(C(=O)CCl)c1ccc([N+](=O)[O-])cc1,-1%,11,1,?,0%,?
CC1Cc2ccccc2N1C(=O)CSC1=NCCS1 (stereo not drawn),19%,46,11,?,?,10%
NS(=O)(=O)c1cnccc1NCCc1ccccc1,-5%,.,.,.,.,9%
COc1ccc(S(=O)(=O)N2CCC(C(=O)NCCC(=O)NCc3cccnc3)CC2)cc1,0%,.,.,.,.,.
O=C(Nc1ccccc1N1CCCC1)c1cccc(F)c1,-3%,-5,12,9%,-7%,-8%
COc1cc(CN2CCNC(=O)C2CC(=O)NC2CCC2)cc(OC)c1 (stereo not drawn),12%,-3,-2,9%,?,2%
CC(=O)Nc1ccc(NC(=O)CC(c2ccccc2)c2ccccc2)cc1,5%,1,-4,12µM*,134%,6%
CCOc1ccc(NC(=O)CN(C)S(=O)(=O)c2ccc(-c3ccc(=O)[nH]n3)s2)cc1,-5%,-5,-5,?,-15%,-16%
N/C(Cc1ccc([N+](=O)[O-])cc1)=N\OC(=O)c1ccccc1F,2%,38*,18*,97%,37%,28%
c1ccc(CCSc2nccn2-c2ccccc2)cc1,?,120*,52*,130%,423%,17%
CCNc1nc(Cl)nc(N(NC(C)=O)C(C)CC)n1 (stereo not drawn),12%,-6,-1,.,13%,4%
CCN(CC)C(=O)Oc1ccnc2cc(Cl)ccc12,-6%,-20,-2,-12%,2%,-11%
O=C(CSc1nc(=O)n2ccccc2n1)N1N=C(c2cccs2)CC1c1ccc(F)cc1 (stereo not drawn),-5%,.,.,?,?,?
NC(=O)C1CCN(C(=O)c2ccc(NS(=O)(=O)/C=C/c3ccccc3)cc2)CC1,-2%,.,.,.,.,.

# Screening results deposited in PubChem by National Center for Advancing Translational Sciences (NCATS).
